In the supplement of paper PMC11732987, “Enantioselective OTUD7B fragment discovery through chemoproteomics screening and high-throughput optimisation” (Communications Chemistry, 2025):

Experiments:
Assay in all cases: log2 ratio of Biotin-Ahx-Ub-VS probe labelling (fragment/DMSO); higher = less target engagement (more negative = stronger competition), active = hit call of the paper (q ≤ 0.05, log2 ratio ≤ -1)
Conditions in all cases: compound concentration: 200 uM; treatment time: 3 h
USP34 = USP34 (UniProt Q70CQ2)
In short: (§1)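 Labelling with Biotin-Ahx-Ub-VS (0.5 µM final, 1 h) followed a 3 h triplicate treatment of HEK293T lysate (495 µg per sample, Tris/CHAPS/IGEPAL buffer with protease inhibitors) with fragment at 200 µM or vehicle. Labelled DUBs were NeutrAvidin-enriched, digested with LysC and trypsin, and run by diaPASEF LC-MS/MS. The values, average log2 fragment/vehicle ratios by unpaired t-test, come from global-median-normalised Spectronaut label-free quantities. Proteins with ≥2 unique peptides were used.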

USP36 = biological target: T1, USP36 (UniProt Q9P275)
T1 sequence (whole entry): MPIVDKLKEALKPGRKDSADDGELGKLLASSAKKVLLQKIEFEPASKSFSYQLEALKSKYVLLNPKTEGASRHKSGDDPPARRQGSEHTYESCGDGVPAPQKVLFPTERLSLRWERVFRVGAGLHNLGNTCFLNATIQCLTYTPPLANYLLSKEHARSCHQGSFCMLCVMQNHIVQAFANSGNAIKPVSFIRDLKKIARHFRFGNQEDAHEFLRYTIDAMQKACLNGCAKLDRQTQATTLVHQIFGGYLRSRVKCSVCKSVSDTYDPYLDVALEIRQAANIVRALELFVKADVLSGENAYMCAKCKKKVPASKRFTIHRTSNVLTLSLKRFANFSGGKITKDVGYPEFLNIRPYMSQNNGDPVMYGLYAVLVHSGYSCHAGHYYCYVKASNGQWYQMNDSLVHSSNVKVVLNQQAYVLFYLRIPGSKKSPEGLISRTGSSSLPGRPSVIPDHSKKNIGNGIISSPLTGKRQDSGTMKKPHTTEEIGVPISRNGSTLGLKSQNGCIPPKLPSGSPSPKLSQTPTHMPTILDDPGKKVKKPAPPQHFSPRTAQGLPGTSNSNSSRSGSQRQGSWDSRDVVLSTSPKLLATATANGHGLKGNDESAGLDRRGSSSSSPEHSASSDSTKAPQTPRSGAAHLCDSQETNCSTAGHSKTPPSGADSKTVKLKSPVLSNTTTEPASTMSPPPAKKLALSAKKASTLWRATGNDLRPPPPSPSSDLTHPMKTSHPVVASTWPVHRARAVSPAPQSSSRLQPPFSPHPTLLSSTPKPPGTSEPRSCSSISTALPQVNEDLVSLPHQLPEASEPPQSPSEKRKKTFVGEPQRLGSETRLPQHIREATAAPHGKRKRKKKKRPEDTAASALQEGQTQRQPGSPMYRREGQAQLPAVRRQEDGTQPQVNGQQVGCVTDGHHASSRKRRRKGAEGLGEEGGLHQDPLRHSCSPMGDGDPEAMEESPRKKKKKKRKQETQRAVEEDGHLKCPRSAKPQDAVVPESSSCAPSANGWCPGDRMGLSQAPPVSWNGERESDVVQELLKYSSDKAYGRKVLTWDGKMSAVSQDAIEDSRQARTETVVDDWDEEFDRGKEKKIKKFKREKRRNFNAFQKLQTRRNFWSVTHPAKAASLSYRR
In short: as §1

USP38 = biological target: T2, USP38 (UniProt Q8NB14)
T2 sequence (whole entry): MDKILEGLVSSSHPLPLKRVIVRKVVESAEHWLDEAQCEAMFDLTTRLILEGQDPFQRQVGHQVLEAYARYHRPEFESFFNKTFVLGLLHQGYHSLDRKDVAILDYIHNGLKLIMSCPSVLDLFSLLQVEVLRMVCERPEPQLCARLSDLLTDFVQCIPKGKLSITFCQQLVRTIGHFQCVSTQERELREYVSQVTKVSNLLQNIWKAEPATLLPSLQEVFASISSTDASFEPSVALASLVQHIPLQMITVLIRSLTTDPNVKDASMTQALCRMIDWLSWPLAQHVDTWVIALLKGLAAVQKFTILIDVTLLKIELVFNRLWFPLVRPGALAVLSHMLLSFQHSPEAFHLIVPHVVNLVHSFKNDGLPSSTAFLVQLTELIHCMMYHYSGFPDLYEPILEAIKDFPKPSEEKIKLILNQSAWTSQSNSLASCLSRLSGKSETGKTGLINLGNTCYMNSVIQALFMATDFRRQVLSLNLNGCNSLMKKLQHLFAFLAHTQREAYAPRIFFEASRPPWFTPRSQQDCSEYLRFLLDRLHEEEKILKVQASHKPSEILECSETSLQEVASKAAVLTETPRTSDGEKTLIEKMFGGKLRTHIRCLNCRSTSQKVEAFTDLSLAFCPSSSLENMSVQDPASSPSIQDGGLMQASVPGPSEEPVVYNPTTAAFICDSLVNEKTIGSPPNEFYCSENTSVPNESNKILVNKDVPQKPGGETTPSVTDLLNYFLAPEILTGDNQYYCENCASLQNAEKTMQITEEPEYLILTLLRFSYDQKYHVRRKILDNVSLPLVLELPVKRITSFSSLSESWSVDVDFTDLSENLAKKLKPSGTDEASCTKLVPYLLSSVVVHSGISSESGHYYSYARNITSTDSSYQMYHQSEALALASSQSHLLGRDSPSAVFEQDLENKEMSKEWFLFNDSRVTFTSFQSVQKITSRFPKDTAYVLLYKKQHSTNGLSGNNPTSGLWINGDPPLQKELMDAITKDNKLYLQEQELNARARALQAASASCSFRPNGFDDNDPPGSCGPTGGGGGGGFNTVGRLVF
In short: as §1

USP39 = biological target: T3, USP39 (UniProt Q53GS9)
T3 sequence (whole entry): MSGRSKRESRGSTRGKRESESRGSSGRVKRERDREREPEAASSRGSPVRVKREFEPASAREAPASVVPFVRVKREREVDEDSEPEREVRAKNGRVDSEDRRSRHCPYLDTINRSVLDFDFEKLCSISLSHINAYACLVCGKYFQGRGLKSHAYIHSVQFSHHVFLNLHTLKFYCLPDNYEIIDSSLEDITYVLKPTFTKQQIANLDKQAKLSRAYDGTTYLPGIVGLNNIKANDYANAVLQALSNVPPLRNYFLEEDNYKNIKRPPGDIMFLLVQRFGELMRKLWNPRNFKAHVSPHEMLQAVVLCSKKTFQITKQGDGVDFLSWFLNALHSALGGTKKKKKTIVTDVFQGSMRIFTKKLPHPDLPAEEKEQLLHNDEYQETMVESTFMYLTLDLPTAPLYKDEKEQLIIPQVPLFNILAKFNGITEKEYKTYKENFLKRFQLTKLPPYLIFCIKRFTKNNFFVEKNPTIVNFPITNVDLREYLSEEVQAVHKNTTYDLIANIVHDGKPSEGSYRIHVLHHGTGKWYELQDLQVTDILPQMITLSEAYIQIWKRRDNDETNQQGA
In short: as §1

USP4 = biological target: T4, USP4 (UniProt Q13107)
T4 sequence (whole entry): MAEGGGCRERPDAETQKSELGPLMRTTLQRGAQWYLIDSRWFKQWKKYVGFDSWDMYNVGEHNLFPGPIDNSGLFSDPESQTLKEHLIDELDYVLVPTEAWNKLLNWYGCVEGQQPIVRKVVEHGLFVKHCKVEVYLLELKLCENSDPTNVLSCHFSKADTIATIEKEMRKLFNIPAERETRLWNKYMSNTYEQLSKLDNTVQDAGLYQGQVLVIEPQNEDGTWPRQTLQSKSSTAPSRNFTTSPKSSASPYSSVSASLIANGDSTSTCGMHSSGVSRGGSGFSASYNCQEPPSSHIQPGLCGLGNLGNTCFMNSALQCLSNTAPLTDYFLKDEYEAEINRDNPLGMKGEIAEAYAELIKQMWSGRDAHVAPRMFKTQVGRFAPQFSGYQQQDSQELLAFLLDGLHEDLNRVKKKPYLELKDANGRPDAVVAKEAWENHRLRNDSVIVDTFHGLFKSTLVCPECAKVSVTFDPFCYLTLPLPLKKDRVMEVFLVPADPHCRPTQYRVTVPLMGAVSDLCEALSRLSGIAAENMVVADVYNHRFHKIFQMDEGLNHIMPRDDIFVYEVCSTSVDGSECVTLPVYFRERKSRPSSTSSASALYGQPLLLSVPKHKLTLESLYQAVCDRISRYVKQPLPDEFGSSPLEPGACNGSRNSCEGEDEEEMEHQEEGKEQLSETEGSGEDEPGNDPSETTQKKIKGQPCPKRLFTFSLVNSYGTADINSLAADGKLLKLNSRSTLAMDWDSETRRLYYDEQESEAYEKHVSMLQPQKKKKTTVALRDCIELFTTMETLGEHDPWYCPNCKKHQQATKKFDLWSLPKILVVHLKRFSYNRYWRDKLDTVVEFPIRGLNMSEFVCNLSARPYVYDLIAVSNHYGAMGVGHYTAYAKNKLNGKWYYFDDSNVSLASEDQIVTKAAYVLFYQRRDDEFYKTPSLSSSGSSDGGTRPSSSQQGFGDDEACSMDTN
In short: as §1

Measured: log2 ratio of Biotin-Ahx-Ub-VS probe labelling

USP34, sequence (Q70CQ2 whole entry, the tested form may be a part): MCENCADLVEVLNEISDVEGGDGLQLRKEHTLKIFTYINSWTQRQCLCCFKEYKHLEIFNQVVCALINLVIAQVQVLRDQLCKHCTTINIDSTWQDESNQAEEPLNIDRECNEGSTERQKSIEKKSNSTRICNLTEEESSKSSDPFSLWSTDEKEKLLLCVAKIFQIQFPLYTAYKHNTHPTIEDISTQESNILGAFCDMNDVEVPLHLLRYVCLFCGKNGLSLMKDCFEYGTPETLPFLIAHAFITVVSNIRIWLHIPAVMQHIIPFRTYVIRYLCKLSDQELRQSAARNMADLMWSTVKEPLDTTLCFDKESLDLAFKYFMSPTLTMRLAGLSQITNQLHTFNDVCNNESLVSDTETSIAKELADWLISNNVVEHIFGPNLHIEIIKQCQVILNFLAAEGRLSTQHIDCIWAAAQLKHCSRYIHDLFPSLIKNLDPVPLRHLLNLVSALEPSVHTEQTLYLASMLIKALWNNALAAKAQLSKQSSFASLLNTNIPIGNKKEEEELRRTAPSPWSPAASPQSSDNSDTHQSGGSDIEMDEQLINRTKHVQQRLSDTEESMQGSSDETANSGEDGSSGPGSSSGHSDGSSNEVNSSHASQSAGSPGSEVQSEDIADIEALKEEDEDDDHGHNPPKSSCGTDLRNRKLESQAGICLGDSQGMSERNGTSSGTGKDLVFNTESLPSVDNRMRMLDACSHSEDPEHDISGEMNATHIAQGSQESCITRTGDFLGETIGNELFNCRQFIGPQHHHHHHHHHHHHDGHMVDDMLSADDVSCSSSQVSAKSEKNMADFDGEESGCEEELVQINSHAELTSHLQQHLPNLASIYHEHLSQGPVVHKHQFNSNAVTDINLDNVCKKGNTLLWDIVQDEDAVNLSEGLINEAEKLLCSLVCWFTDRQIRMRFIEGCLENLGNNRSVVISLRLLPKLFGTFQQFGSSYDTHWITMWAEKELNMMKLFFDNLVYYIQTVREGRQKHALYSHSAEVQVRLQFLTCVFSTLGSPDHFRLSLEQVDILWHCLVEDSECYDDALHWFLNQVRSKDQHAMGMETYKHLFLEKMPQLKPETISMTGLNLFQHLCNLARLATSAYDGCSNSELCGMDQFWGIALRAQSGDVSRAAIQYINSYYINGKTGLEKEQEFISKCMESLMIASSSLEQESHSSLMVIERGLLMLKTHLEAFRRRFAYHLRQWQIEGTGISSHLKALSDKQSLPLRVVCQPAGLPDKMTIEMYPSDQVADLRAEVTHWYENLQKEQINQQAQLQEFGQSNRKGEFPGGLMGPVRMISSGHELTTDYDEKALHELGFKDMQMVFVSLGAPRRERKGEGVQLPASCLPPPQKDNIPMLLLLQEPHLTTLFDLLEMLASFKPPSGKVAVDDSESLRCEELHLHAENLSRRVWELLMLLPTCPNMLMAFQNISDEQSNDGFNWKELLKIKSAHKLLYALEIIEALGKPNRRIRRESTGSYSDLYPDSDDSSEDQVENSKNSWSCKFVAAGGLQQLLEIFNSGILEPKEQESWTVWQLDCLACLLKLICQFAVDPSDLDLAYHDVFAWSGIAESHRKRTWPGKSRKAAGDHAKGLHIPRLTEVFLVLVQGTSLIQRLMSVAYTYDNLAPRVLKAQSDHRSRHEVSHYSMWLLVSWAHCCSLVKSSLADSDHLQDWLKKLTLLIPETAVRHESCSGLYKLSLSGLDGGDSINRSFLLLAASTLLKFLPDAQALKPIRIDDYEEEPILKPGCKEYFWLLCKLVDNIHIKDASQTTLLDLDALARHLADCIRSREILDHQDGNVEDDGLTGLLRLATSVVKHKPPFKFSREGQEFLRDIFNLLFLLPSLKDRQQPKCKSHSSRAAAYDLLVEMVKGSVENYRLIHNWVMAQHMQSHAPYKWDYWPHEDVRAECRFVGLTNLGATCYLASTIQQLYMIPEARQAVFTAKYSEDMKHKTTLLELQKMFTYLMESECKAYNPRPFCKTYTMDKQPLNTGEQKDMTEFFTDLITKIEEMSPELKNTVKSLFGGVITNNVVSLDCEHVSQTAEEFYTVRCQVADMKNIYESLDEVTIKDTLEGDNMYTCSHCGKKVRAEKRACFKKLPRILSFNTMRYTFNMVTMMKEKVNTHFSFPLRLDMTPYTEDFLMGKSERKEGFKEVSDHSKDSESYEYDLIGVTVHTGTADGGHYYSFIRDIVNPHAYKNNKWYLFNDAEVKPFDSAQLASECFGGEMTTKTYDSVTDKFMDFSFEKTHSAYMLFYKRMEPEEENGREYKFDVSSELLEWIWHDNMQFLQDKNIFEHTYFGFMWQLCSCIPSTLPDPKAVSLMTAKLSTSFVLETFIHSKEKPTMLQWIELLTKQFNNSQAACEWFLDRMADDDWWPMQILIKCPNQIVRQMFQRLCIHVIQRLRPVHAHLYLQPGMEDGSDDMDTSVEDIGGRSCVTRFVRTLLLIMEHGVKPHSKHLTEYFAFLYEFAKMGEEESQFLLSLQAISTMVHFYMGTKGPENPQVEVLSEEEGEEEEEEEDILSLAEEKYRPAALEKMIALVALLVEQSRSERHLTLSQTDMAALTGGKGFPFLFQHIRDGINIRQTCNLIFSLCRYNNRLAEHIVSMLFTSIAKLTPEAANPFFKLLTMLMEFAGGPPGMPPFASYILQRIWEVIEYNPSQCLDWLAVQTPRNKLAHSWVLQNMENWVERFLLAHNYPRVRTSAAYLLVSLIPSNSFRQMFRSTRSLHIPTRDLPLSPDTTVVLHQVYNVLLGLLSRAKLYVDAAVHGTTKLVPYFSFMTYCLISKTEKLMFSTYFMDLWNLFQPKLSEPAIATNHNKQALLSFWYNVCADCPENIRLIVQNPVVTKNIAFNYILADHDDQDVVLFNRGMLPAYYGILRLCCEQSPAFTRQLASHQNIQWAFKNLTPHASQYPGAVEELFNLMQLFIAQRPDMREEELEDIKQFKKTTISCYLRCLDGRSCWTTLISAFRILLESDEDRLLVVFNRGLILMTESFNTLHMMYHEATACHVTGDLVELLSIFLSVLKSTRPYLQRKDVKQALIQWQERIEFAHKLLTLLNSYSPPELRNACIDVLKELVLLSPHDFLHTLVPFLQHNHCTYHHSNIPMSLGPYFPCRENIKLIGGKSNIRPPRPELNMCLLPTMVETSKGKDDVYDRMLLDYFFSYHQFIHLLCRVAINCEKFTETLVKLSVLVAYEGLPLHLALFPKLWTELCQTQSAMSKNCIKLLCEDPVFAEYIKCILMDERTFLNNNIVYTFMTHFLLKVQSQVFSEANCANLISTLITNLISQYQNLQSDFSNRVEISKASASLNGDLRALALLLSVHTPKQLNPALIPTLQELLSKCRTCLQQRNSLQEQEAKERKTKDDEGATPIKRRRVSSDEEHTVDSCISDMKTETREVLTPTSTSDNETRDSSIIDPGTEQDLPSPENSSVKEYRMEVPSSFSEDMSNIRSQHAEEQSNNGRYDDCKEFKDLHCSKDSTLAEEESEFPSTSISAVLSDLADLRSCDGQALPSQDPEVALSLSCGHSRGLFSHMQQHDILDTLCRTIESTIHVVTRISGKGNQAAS

Cl.Cn1ncc2c1CCCC2NC(=O)CCl (stereo not given)
inactive: USP34 -0.0828 | USP36 -0.298 | USP38 -0.175 | USP39 -0.0961 | USP4 0.00214
